# Laboratory results reported in PubChem BioAssay AID686978 (National Center for Advancing Translational Sciences (NCATS), 2013).
# Where “and” joins values, the source holds several entries; their conditions need not be identical. Equal values may be shown once. About 64,000 (15%) of roughly 420,000 compounds were called active. Roughly 27% stayed inconclusive and do not appear here. Calls come from the whole dose curve; as a rule, active = well fitted inhibition curve with a large enough effect; inconclusive = small, poorly fitted or top-dose-only effect; inactive = flat fitted curve, though single readings scatter. Not all results are given here.
# Test: qHTS for Inhibitors of human tyrosyl-DNA phosphodiesterase 1 (TDP1): qHTS in cells in absence of CPT; note: nearly all actives have a fitted effect of over 55% in size
# Settings: DT40 Tdp1-/- hTDP1 cells, no CPT, ATP luminescence, 48 h; activity change, negative = growth inhibition: at 46.2 µM (top of the series)
# How it was run: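 Chicken DT40 Tdp1-/- cells stably complemented with human TDP1 were seeded at 400 cells/well with DMSO in place of 20 nM camptothecin. After compound pinning, cells grew at least 48 hr at 37 °C; viability read by CellTiter-Glo luminescence.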
# % is set by controls: 0 for no effect and ±100 for the full control effect; potency is the fitted concentration of half-maximal effect.
Compound,"activity change, negative = growth inhibition",Potency
CCC(CC)C(=O)Nc1cccc(C(=O)N2CCCC2)c1,-15.9% (inactive),
COc1cc(C(C)=O)ccc1OC(=O)CN1C(=O)c2ccccc2C1=O,-26% (inactive),
COc1ccc2c(C(=O)c3ccc(C)cc3)n(CCC(N)=O)[n+]([O-])c2c1,-12.7% (inactive),
CCN(Cc1ccccc1)C(=O)CSc1nc(C)cc2c1C(=O)OC2,-3.19% (inactive),
Cc1ccc(C(=O)NC(C)C(c2cccs2)N2CCOCC2)cc1C (stereo not drawn),,18.4 µM (active)
COCCOC(=O)c1[nH]c2c(c1C)C(=O)CC(c1ccc(OC)cc1)C2 (stereo not drawn),-13.2% (inactive),
O=C1c2ccccc2C(=O)c2c1cccc2N1CCN(Cc2ccccc2)CC1,,18.4 µM (active)
CC1=C(C(=O)OC(C)(C)C)C(c2ccc(Br)cc2)NC(=O)N1CCCC(=O)O (stereo not drawn),-1.02% (inactive),
c1ccc(CNc2ncnc3[nH]ncc23)cc1,,23.1 µM (active)
CCC1=NN2C(=N)/C(=C/c3cc(C)n(-c4ccccc4)c3C)C(=O)N=C2S1,9.47% (inactive),
O=C(NCc1ccc(F)cc1)C1CCN(C(=O)Nc2ccc(F)cc2)CC1,-1.08% (inactive),
Cc1ccc(CNS(=O)(=O)c2ccc3c(c2)N(C)CCO3)cc1,-25.3% (inactive),
O=C1CCC(=O)N1c1ccc(NCCc2ccccc2F)c([N+](=O)[O-])c1,-18% (inactive),
O=C(c1ccc(Br)o1)N(c1ccccn1)C1CCCCC1,,23.1 µM (active)
Cc1ccc(S(=O)(=O)/N=C(/NC(=S)Nc2c(C)n(C)n(-c3ccccc3)c2=O)c2ccccc2)cc1,14.8% (inactive),
O=C(O[C@H]1[C@H](Cc2ccccc2)NS(=O)(=O)[C@H]2C[C@@H]3C=C[C@]12O3)c1ccc([N+](=O)[O-])cc1,-23.4% (inactive),
Cc1nnc(SCc2cc(=O)c3cc(F)ccc3[nH]2)n1C,12% (inactive),
CCOC(=O)C1CCN(C(=O)CSc2cc(=O)n(C)c3ccccc23)CC1,-17.7% (inactive),
O=C(OCCOc1ccccc1F)c1cc(S(=O)(=O)N2CCOCC2)ccc1F,-13.6% (inactive),
O=C1c2ccccc2C(=O)N1Cc1cc(-c2ccccc2Cl)no1,-2.31% (inactive),
O=C(NC(Nc1nc2ccc([N+](=O)[O-])cc2s1)(C(F)(F)F)C(F)(F)F)c1ccccc1,,0.461 µM (active)
O=C1c2cccc(OCC(=O)N3N=C(c4cccs4)CC3c3ccc(F)cc3)c2CCN1Cc1ccccc1 (stereo not drawn),,9.2 µM (active)

Compound,"activity change, negative = growth inhibition",Potency
O=C1CCCc2nn(-c3ccccc3)nc21,-6.94% (inactive),
CC1(c2ccccc2)NC(=O)N(CC(=O)Nc2cc(Cl)ccc2N2CCOCC2)C1=O (stereo not drawn),3.58% (inactive),
CCOc1ccc(NC(=S)N2CCC(N(C)CC3CCCO3)CC2)cc1 (stereo not drawn),1.02% (inactive),
CCc1[nH]nc(C(=O)N2CCCC(CO)(Cc3ccc(F)cc3F)C2)c1C (stereo not drawn),-24.1% (inactive),
CCCSc1nc2c(c(=O)[nH]c(=O)n2C)n1CCc1ccccc1,-23.1% (inactive),
O=C(CCn1c(SCC(=O)c2ccccc2)nc2ccccc2c1=O)NCc1ccc(F)cc1,-5.7% (inactive),
O=C(Nc1cc(Cl)ccc1N1CCOCC1)c1ccc(N2CCCC2=O)cc1,-29% (inactive),
CC1(C)CC(=O)C(C2=NC(C)(C)Cc3ccccc32)=C(O)C1,-29.5% (inactive),
COc1ccc(NC(=S)SC)cc1OC,-28.8% (inactive),
CCCCOP(=O)(c1ccc(N(C)C)cc1)C(O)c1cc(OC)ccc1OC (stereo not drawn),1.13% (inactive),
COc1ccccc1-c1ccc(C(=O)N(C)C(C)c2ccon2)c(N2CCN(c3ccccc3F)CC2)n1 (stereo not drawn),-7.99% (inactive),
Cc1cc(N/N=C/c2ccccc2F)c2ccccc2n1,-12.4% (inactive),
CC(=O)Nc1ccc(S(=O)(=O)NC(C)C(=O)OCC(=O)NC2CCCC2)cc1 (stereo not drawn),-5.16% (inactive),
CCCCCCOc1ccc(OC(=O)c2cccnc2)cc1,,13 µM (active)
NC(=O)C1CCN(C(=O)c2cn(-c3ccccc3)nc2-c2cccnc2)CC1,-4.22% (inactive),
Cc1ccc(-c2csc(NNC(=O)c3ccccc3)n2)cc1,,5.17 µM (active)
O=C(CO/N=C/c1ccccc1O)NNC(=O)c1ccccc1Cl,,0.184 µM (active)
CN(c1ccccc1)S(=O)(=O)c1ccc(Cl)c(C(=O)OCC(=O)N2CCOCC2)c1,10.2% (inactive),
O=C(c1ccc2c(c1)OCO2)N1CCN(C(=O)c2ccco2)CC1,2.81% (inactive),
O=C(Cn1cnc2ccccc21)Nc1ccccc1-c1ccccc1,,2.31 µM (active)
Cc1ccc(N2C(=O)CC(Nc3cccc4ccccc34)C2=O)cc1 (stereo not drawn),-2.47% (inactive),
Clc1ccc(-c2cc(C3CCNCC3)[nH]n2)c(Cl)c1,,20.6 µM (active)

Compound,"activity change, negative = growth inhibition",Potency
CCn1cc(C(=O)N2CC(C)CC(C)C2)c(=O)c2cc(S(=O)(=O)N3CCCC3)ccc21 (stereo not drawn),13.2% (inactive),
CCOCCCNC(=O)Cc1cc(=O)[nH]c(=O)[nH]1,-0.0606% (inactive),
Cc1cc(C)cc(N(CC(=O)NC2CCCC2)C(=O)CCC(=O)Nc2nccs2)c1,-15.3% (inactive),
c1ccc(Nc2nc(N3CCOCC3)c3ccccc3n2)cc1,,16.4 µM (active)
O=C(Nc1ccc(NC(=O)c2cccs2)cn1)c1ccco1,-24% (inactive),
COC(=O)c1cccc(C(=O)N2CCCC(Nc3ccc4c(c3)OCCO4)C2)c1 (stereo not drawn),11.9% (inactive),
COC(=O)C1=NNC2(c3ccc(C)cc3)C(=O)N(c3cccc(C)c3C)C(=O)C12 (stereo not drawn),0.864% (inactive),
COc1ccc(-c2csc3ncnc(Oc4ccc5c(C)cc(=O)oc5c4)c23)cc1,-28.1% (inactive),
CCCNC(=O)C1(C)CCN(Cc2ccc(Cl)c(Cl)c2)C1 (stereo not drawn),,20.6 µM (active)
O=C(c1cnccn1)N1CCC[C@@]2(CCN(Cc3ccncc3)C2)C1,1.51% (inactive),
O=C(CNS(=O)(=O)c1cccc(C(F)(F)F)c1)Nc1ccccc1F,-2.97% (inactive),
CS(=O)c1ccc(/C=C2\C=Cc3ccccc32)cc1 (stereo not drawn),,20 µM (active)
O=C(O)CCC(=O)O,0.325% (inactive),
COc1ccc(/C=C(\C#N)c2c[nH]c3ccccc23)cc1,,0.651 µM (active)
COc1ccc(CNC(=O)c2cc(C(=O)C3CC3)c[nH]2)cc1,-18.3% (inactive),
O=C(Cc1ccc([N+](=O)[O-])cc1)NCCc1ccc2c(c1)OCO2,-29.4% (inactive),
Cc1nnc(SCc2cccc(Cl)c2)n(N)c1=O,2.72% (inactive),
Cc1c(NC(=O)CSCc2ccccc2)cccc1C(=O)O,7.62% (inactive),
CCOc1cc(NC(=O)c2ccco2)c(OCC)cc1NC(=O)COc1ccccc1,,4.61 µM (active)
CCOC(=O)C1=C(COC(=O)[C@H](C)NS(=O)(=O)c2ccccc2F)NC(=O)NC1C (stereo partly drawn),-3.81% (inactive),
Cc1occc1C(=O)Nc1cccc(S(=O)(=O)N2CCOCC2)c1,-21.2% (inactive),
O=C1CS(=O)CN1c1ccc(Oc2ccccc2)cc1 (stereo not drawn),-20.1% (inactive),

Compound,"activity change, negative = growth inhibition",Potency
COCCN1Cc2cccc(C(=O)Nc3ccccc3OC)c2C1=O,-19.1% (inactive),
CCOC(=O)c1ccccc1NC(=O)COC(=O)CCC(=O)N1CCOCC1,-1.44% (inactive),
Cc1ccc(N2CCN(S(=O)(=O)c3ccc(F)cc3)CC2)c(C)c1,,18.4 µM (active)
Cc1ccc(C(=O)Nc2c(-c3ccccc3)[nH][nH]c2=O)cc1,15% (inactive),
Brc1ccc(CN2CC[C@H]3C=CCc4cccc(c43)C2)cc1,,15.8 µM (active) and 20.6 µM (active)
Cc1nn(CC(=O)N2CCN(c3cccc(C(F)(F)F)c3)CC2)c(=O)c2cc3sccc3n12,-19.1% (inactive),
Cc1c(Cl)c([N+](=O)[O-])nn1CCCC(=O)NC(C)c1ccccc1 (stereo not drawn),-5.76% (inactive),
CN(C)/C=C(/C(=O)c1ccc(Cl)cc1)S(=O)(=O)c1ccccc1,-7.39% (inactive),
O=C1C=C(NCCNc2c(F)c(F)c(CO)c(F)c2F)CCC1,-8.45% (inactive),
CC(=O)c1ccc(S(=O)(=O)NC2CC(=O)N(c3ccc4c(c3)OCCO4)C2)cc1 (stereo not drawn),-14.5% (inactive),
COC(=O)N1CCC2(CCCN(c3ccncc3)C2)CC1,-23.2% (inactive),
CCOc1ccc(OCC)c(-c2c(=O)n(OCc3ccc(Cl)cc3)c3ccccc3[n+]2[O-])c1,,8.2 µM (active)
CN1C(=O)CN2CCc3ccccc3C2c2cc(Cl)ccc21 (stereo not drawn),0.961% (inactive),
CCc1ccc(-c2nnn(Cc3nc4ccccc4s3)n2)cc1,-17% (inactive),
C#CCOCCOCCOCCNc1nc(N2CCN(C(=O)Cn3cc(CCO)nn3)CC2)nc(N2CCN(C(=O)[C@H](CCCCN)n3cc(CCCC)nn3)CC2)n1,-0.177% (inactive),
CC1(Oc2ccccc2-c2ccno2)CCN(Cc2ccc(-c3ccccc3)o2)C1 (stereo not drawn),,23.1 µM (active)
COc1ccc(C)cc1NC(=O)NCc1ccccn1,17% (inactive),
Cc1cc(C(=O)Nc2nnc(C3CC3)s2)c(C)s1,14.9% (inactive),
COc1cccc2c(=O)n(CC(=O)N3CCCCCC3)ccc12,-8.15% (inactive),
COCCNC(=O)C1C(=O)Nc2ccccc2C(=O)N1c1ccc2c(c1)OCCO2 (stereo not drawn),-5.81% (inactive),
CC(C)(CSc1nncn1/N=C/c1ccco1)NS(=O)(=O)c1ccc(Cl)cc1,-25.2% (inactive),
O=C(N/N=C/c1ccc([N+](=O)[O-])cc1)C(=O)N1CCCC1,-23.1% (inactive),

Compound,"activity change, negative = growth inhibition",Potency
COc1ccccc1C1=Nc2cccc3cccc(c23)N1,,5.17 µM (active)
Cc1ccc(N2C(=O)C3CC3C2=O)cc1 (stereo not drawn),11% (inactive),
O=C(COc1ccc(Cl)cc1)NCc1nnc(SCC(=O)NCC2CCCO2)o1 (stereo not drawn),17.3% (inactive),
CC1CN(C(=S)Nc2ccc(Br)cc2Cl)CC(C)O1 (stereo not drawn),-8.66% (inactive),
COc1ccc(Cl)cc1NC(=O)CSc1nc(-c2cccs2)cc(C(F)(F)F)n1,,20.6 µM (active)
CN(C)c1ccc(-c2nnc(-c3cccnc3)o2)cc1,-15.1% (inactive),
COCC(=O)N=Nc1c(O)[nH]c2ccccc12,-18.6% (inactive),
Cc1nc2ccccc2c(=O)n1Cc1ccc([N+](=O)[O-])cc1,-23.4% (inactive),
CN(C)c1ccc(/C=C2\NC(=S)N(Cc3ccccc3)C2=O)cc1,,20.6 µM (active)
COc1ccc(CNC(=O)C(=O)NCC2OCCN2C(=O)c2ccc(OC)cc2)cc1 (stereo not drawn),-16.3% (inactive),
O=C(NCc1ccccc1)c1ccc(CNc2c(N3CCCC3)c(=O)c2=O)cc1,6.59% (inactive),
NNc1nnc(NN)c2ccccc12,-1.45% (inactive),
CC(C)c1ccc(Nc2ncccc2C#N)cc1,-21.5% (inactive),
O=C(CNCCO)NC12CC3CC(CC(C3)C1)C2,0.175% (inactive),
Nc1nonc1-n1nnc(C(=O)N/N=C/c2ccc(Cl)cc2)c1-c1ccc2c(c1)OCO2,-9.73% (inactive),
COc1ccc(CC(=O)Nc2ccc3c(c2)CCC3)cc1S(=O)(=O)N1CCOCC1,-18.7% (inactive),
Nc1c(-c2ccc(F)cc2)cnn1C1CCS(=O)(=O)C1 (stereo not drawn),-14.5% (inactive),
CN(C(=O)CN(CCO)CC(=O)N(C)C(C)(C)Cc1ccccc1)C(C)(C)Cc1ccccc1,-1.77% (inactive),
COc1ccccc1OCC(=O)Nc1nnc2n1CCS2,-0.848% (inactive),
O=C(Nc1ccc2cn[nH]c2c1)c1ccc(S(=O)(=O)N2CCOCC2)cc1,-19.1% (inactive),
